Screening data as filed in PubChem BioAssay.
IkB signaling: suppresses IkB signaling in ABC-DLBCL reporter cells; ABC-DLBCL IkBa-CBG/CBR dual luciferase ratio, 4 h; response scale: scaled: untreated 0%, proteasome inhibitor 100%; Potency, µM (doses to about 57.1 µM), for the others: at the top dose IkBa stabilization activation; 110,000 tested, 0.04% active; active = well fitted curve in the direction sought with a large enough effect in the signal ratio, not every such curve was filed as active; inconclusive = small, poorly fitted or top-dose-only effect, or a change in a side signal; the % refers to the signal ratio;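 note: the direction sought is a rising ratio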
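Luminescence ratio of IκBα-fused green versus native red beetle luciferase in OCI-Ly3 cells, 4 h post-doxycycline with compound; red signal alone, scaled from basal (0%) to zero light (-100%), flagged nonspecific or cytotoxic effects.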
p53ts 39C kill: kills p53ts cells at the nonpermissive temperature; H1299-p53A138V viability at 39C, ATP luminescence, 24 h; Potency, µM (series often up to 46.1 µM), for the others: at the top dose activity change, negative = cell killing, hits mostly cytotoxic; 130,000 tested, 1.5% active; AID 902; note: % is set by controls: 0 for no effect and ±100 for the full control effect; nearly all actives have a fitted effect of over 55% in size
HEK293 cAMP ctrl: raises cAMP in parental HEK293 cells, TSHR agonist counter-screen; parental HEK293 CNG cAMP sensor, membrane potential fluorescence; Potency, µM (titrated, usually from 57.1 µM), inactives show at the top dose activation, usual class: activators; 73,000 tested, 2.5% active; AID 938; note: % of control where 0% means no effect; nearly all actives have a fitted effect of over 55% in size
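Parental HEK 293 cells stably expressing a cAMP-gated CNG channel were loaded with membrane potential dye containing 100 uM RO 20-1724 for 60 min. Compound added for 30 min; depolarization read as fluorescence intensity at 590 nm.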
p53ts 32C tox: p53ts cell cytotoxicity, permissive temperature; H1299-p53A138V at 32C, ATP luminescence viability, 24 h; Potency, µM (titrated, usually from 46.1 µM), inactives show at the highest dose activity change, negative = cytotoxicity, usual class: cytotoxic; 130,000 tested, 0.93% active; AID 924;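 note: 0% = DMSO and -100% = full killing by reference compound; nearly all actives have a fitted effect of over 55% in size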
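ATP-content luminescence (ATPlite) read-out after 24 h compound exposure at 32C in H1299-p53A138V cells (600/well). Tested up to 46 uM. Normalized to DMSO (0%) and 100 uM tamoxifen (100% killing); Hill-fit AC50.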
Peg3 imprint: genomic imprint erasure induction | mouse ES Peg3-LacZ reporter, beta-gal luminescence, 40 h | Potency, µM (titrated, usually from 60.7 µM), for inactives: at the top dose activity change, positive = activation, actives largely listed as activators | 110,000 tested, 0.02% active | AID 1948
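Readout: BetaGlo luminescence (5 min, room temp) for LacZ from the normally silent maternal Peg3 allele in female Peg3LacZ-Neo ES cells. Cells 300/well, 40 h, 37C, 5% CO2. Data normalized per plate to negative controls.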
TSHR agonist: agonists of human thyroid stimulating hormone receptor; P16473; HEK293-CNG-TSHR cells (CNG channel as cAMP sensor), membrane potential dye, cAMP; Potency, µM (highest dose often 57.1 µM), for the others: top-dose activation, actives largely listed as activators; 73,000 tested, 0.48% active; active = well fitted activation curve with a large enough effect in the main read-out, with a control signal flat, not every such curve was filed as active; inconclusive = small, poorly fitted or top-dose-only effect, or a change in a side signal; inactive = no such curve, though single readings can be large or run the other way; % of control where 0% means no effect;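 note: the control signal comes from parental cells without the receptor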
Target sequence (P16473 whole entry, looked up): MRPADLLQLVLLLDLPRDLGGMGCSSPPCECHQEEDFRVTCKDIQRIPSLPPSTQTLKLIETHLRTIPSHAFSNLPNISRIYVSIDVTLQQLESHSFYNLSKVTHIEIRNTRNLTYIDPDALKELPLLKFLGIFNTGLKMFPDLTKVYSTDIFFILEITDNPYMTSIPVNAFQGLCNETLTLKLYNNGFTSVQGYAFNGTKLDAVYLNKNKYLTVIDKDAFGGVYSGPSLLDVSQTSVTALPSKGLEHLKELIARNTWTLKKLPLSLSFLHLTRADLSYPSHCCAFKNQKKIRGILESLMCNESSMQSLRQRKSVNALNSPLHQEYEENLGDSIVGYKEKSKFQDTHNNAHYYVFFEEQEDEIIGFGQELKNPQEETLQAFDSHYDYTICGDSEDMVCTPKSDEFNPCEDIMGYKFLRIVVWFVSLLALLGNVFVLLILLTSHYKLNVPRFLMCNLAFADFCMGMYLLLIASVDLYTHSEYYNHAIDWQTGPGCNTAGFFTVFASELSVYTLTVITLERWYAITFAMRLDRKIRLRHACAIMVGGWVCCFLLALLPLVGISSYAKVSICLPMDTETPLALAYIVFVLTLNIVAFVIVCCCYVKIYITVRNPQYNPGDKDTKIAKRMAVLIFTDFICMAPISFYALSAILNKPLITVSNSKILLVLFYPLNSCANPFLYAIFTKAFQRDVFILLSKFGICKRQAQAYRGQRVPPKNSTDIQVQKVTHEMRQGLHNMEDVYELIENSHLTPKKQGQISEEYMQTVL
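cAMP rise detected as CNG-channel membrane depolarization by fluorescent dye (emission 590 nm), 30 min after compound, following 60 min dye loading containing 100 uM RO 20-1724 at room temperature. Cells: TSHR/CNG HEK 293, with parental CNG HEK 293 as control.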
The depositor's hits bear a star; u = inconclusive; x = no result shown; ! = not confirmed by another sample; [ ] = another dose, or the depositor's remark. Compounds with a hit are over-represented: about 3.1% of the library has one in this group of screens. Unless noted, calls come from the whole dose curve; as a rule, active = well fitted curve in the direction sought with a large enough effect; inconclusive = small, poorly fitted or top-dose-only effect, or another doubt; inactive = no such curve, though single readings can be large; an effect the other way counts as inactive or inconclusive. Potency is the fitted concentration of half-maximal effect.

SMILES	IkB signaling	p53ts 39C kill	HEK293 cAMP ctrl	p53ts 32C tox	Peg3 imprint	TSHR agonist
Cc1ccc(CS(=O)(=O)c2ncc(Cl)c(C(=O)Nc3nc4ccc(C)cc4s3)n2)cc1	u	13µM*	x	16µM*	-26%[10.9 µM]	x
CCCN(CCC)S(=O)(=O)c1cc(Br)cc2c1N(C(=O)CC)CC2	u	10%	25µM*	1%	-17%	u
CCSc1oc(-c2ccco2)nc1S(=O)(=O)c1ccccc1	0%	-3%	20%	5%	-21%	9%[11.4 µM]
CCCCN(CC)CCCNC(=O)C1CCN(c2nc3ccc(CC)cc3s2)CC1	3%	20µM*	x	13µM*	10%[10.9 µM]	x
O=C(N/N=C/c1c[nH]c2ccccc12)c1cc(-c2ccc3ccccc3c2)n[nH]1	x	16µM*	x	u	x	x
O=C1c2ccccc2C(=O)N1Cc1nc2ccccc2o1	0%	0%	4%	3%	-4%	-10%
COC(=O)[C@@]1(Cc2ccc(OC)cc2)[C@H]2c3cc(C(=O)N4CCCC4)n(Cc4ccc(S(C)(=O)=O)cc4)c3C[C@H]2CN1C(=O)c1ccccc1	x	-14%	20µM*	-1%	-3%	u
COc1ccc(C2C(=O)N(C3CCCCCC3)CC(=O)N2Cc2ccc(C)cc2)cc1 (stereo not drawn)	u	-12%	x	9%	-17%[10.9 µM]	x
Cc1cc(C(=O)OCC(=O)N2CC(C)CC(C)C2)c(C)o1 (stereo not drawn)	2%	-5%	9%	1%	-15%	4%
CCCSc1oc(-c2ccco2)nc1S(=O)(=O)c1ccccc1	2%	8%	25µM*	10%	-17%	u
COCCOC(=O)/C=C1/NC(=O)CS1	0%	-5%	5%	4%	-8%	5%
CN(C)Cc1ccccc1-c1nc(NCc2ccccc2)c2ccccc2n1	-5%[11.4 µM]	-25%	u	-24%	-22%	u
COc1cccc(C(=O)Nc2cccc(OCc3cc(=O)n4cc(C)ccc4n3)c2)c1	u	-12%	x	4%	u	x
CCOC(=O)c1cnc(NCc2ccccc2OC)c2ccccc12	1%	-8%	x	10%	-10%[10.9 µM]	x
Cc1ccc(CNC(=O)Cn2nc(C)n3cccc3c2=O)cc1	0%	-10%	x	4%	-14%[10.9 µM]	x
O=S(=O)(c1ccc(Br)cc1)n1c(Cc2ccccc2)nc2ccccc21	x	-2%	x	x	x	x
Cc1ccc(S(=O)(=O)Nc2cccc(-c3ccc(N4CCCC4)nn3)c2)c(C)c1	0%	-5%	x	7%	-8%[10.9 µM]	x
CCOc1ccccc1NC(=O)Nc1ccc2nc(N3CCN(C)CC3)cc(C)c2c1	-3%	10µM*	x	u	-8%[10.9 µM]	x
Cc1ccc(-n2ncc3c(N(C)Cc4ccccc4)ncnc32)cc1	2%	16µM*	x	u	-12%[10.9 µM]	x
O=C(CSC1=Nc2ccccc2N=C(c2ccc(F)cc2)C1)NCc1ccccc1Cl	u	-20%	x	-16%	-16%[10.9 µM]	x
Cc1onc(-c2ccccc2Cl)c1C(=O)Nc1cccc2cccnc12	u	9%	u	15%	-19%	u
Cc1cccc(CNc2cc(-c3ccc(C(=O)N(C)C)cc3)ncn2)c1	-1%[11.4 µM]	8%	u	-3%	-5%	u
Cc1nn2c(=O)cc(COC(=O)c3cccc(NC(=O)c4ccc(C(C)(C)C)cc4)c3)nc2s1	u	2.5µM*	x	2.5µM*	-12%[10.9 µM]	x
CC(C)C(=O)Nc1ccc(-c2nc3cccnc3o2)cc1	4%	10µM*	0%	10µM*	-37%	-8%
CC(C)C(=O)N[C@@H]1CCCN1C(=O)/C=C\c1ccccc1	x	5%[9.22 µM]	1%[11.4 µM]	0%[9.22 µM]	x	-5%[11.4 µM]
SMILES	IkB signaling	p53ts 39C kill	HEK293 cAMP ctrl	p53ts 32C tox	Peg3 imprint	TSHR agonist
O=C(/C=C\Nc1ccc2c(c1)OCO2)c1ccccn1	u	2.5µM*	24%	1.6µM*	-86%	17%
CCNC(=O)[C@@H]1O[C@@H](n2cnc3c(NCc4ccccc4)ncnc32)[C@@H](O)[C@H]1O	u	x	3.2µM*	x	x	u
CCOc1cccc2cc(-c3nc4ccc(C(=O)O)cc4[nH]3)c(=O)oc12	u	16µM*	x	u	-77%[10.9 µM]	x
COc1cccc(-c2nnc(SCc3ccc(C#N)cc3)n2Cc2ccco2)c1	u	-6%	6.3µM*	-7%	-8%	u
CCN1CCN(c2cc(C)c3cc(NC(=O)/C=C/c4ccc(OCCC(C)C)cc4)ccc3n2)CC1	u	6.3µM*	x	12%	-32%[10.9 µM]	x
CCC1CCCCN1CCCNC(=O)c1ccc2c(c1)sc1nc(-c3ccc(F)cc3)cn12 (stereo not drawn)	1%	-17%	x	9%	-7%[10.9 µM]	x
CCN(CC)[C@@H](C)C(=O)N1c2ccccc2Sc2ccccc21	3%	x	28%	x	x	x
CCN(CC)c1ccc(NC(=O)c2ccco2)cc1	5%	10µM*	13%	10µM*	-36%	-7%
CN(CCOc1ccc(C[C@H](Nc2ccccc2C(=O)c2ccccc2)C(=O)O)cc1)c1ccccn1	u	-9%	u	-5%	-10%	u
Fc1cccc(NCc2cccn2-c2nnc(N3CCOCC3)s2)c1	u	-8%	x	-5%	-8%[10.9 µM]	x
COc1ccc(CCNC(=O)Cn2c(=O)c3cccn3c3ccccc32)cc1OC	u	16µM*	x	-21%	-3%[10.9 µM]	x
COC(=O)[C@@]1(Cc2ccc(OC)cc2)[C@H]2c3cc(C(=O)N4CCCC4)n(CCc4ccc(O)c(O)c4)c3C[C@H]2CN1C(=O)c1ccccc1	x	5%	6%	10%	-9%	4%
COc1ccc(-c2cc(C(F)F)n3ncc(C(=O)N4CCN(C(=O)c5ccco5)CC4)c3n2)cc1	-7%	0%	6%	3%	-7%	x
O=C(Nc1cccc(Cl)c1N1CCCC1)c1ccc(Br)o1	0%	-14%	25µM*	-3%	-18%	u
CN(C)c1ccc(-c2nc(NCc3cccnc3)c3ccccc3n2)cc1	-2%[11.4 µM]	4µM*	-53%	5µM*	-47%	u
Cc1onc(-c2ccccc2Cl)c1-c1nc(-c2ccccn2)no1	-2%	7%	32µM*	18%	-10%	u
O=C(Nc1cn(-c2ccccc2)nc1-c1ccc(F)cc1)c1ccccc1	x	3%	x	x	x	x
Cc1cccc(NC(=O)C(Cc2ccccc2)N2Cc3ccccc3C2=O)c1C (stereo not drawn)	x	x	x	3%	x	x
